Source: PubChem BioAssay AID1159580 (chemical genetic matrix, 2015)
About 2,000 (36%) of roughly 5,500 compounds were called active. Another 18% or so got no clear call; they are omitted. No stated cut-off is given here; in the data, active means normalized growth mostly below about 0.91 (no sharp cut-off); inconclusive means no clear call, values can overlap the other calls; inactive means mostly above about 0.92. The list shows a part of the results.

Experiment: chemical genetic growth profiling, strain panel (AID 1159580);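 further: tested at 20 µM; growth read once vehicle control cultures reached saturation at 30 °C; 1 = growth at the plate median or of vehicle wells; lower values mean less growth of the strain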
Settings: growth OD

Measured: normalized growth

C[C@]12CCC3c4ccc(O)cc4CCC3C1CC[C@@H]2O (stereo not given in full)
inactive: S. cerevisiae deletion strains, locus YJR066W, strain TOR1, hits give low values 0.902 | S. cerevisiae deletion strains, locus YJR075W, strain HOC1, hits give low values 1.02 | S. cerevisiae deletion strains, locus YKL009W, strain mrt4, hits give low values 0.892 | S. cerevisiae deletion strains, locus YKL068W, hits give low values 1.02 | S. cerevisiae deletion strains, locus YKL085W, strain MDH1 (second series), hits give low values 1.04 | S. cerevisiae deletion strains, locus YKL085W, strain MDH1, hits give low values 1.04 | S. cerevisiae deletion strains, locus YKL160W, strain elf1, hits give low values 0.988 | S. cerevisiae deletion strains, locus YKL190W, strain CNB1, hits give low values 1.03 | S. cerevisiae deletion strains, locus YKR001C, strain vps1, hits give low values 0.915 | S. cerevisiae deletion strains, locus YKR026C, strain gcn3, hits give low values 1.03 | S. cerevisiae deletion strains, locus YKR091W, strain srl3, hits give low values 1.02 | S. cerevisiae deletion strains, locus YLL001W, strain dnm1, hits give low values 1.02 | S. cerevisiae deletion strains, locus YLL026W, hits give low values 0.982 | S. cerevisiae deletion strains, locus YLL041C, strain sdh2, hits give low values 1.02 | S. cerevisiae deletion strains, locus YLR027C, strain aat2, hits give low values 0.973 | S. cerevisiae deletion strains, locus YLR039C, strain RIC1, hits give low values 0.866 | S. cerevisiae deletion strains, locus YLR058C, strain SHM2, hits give low values 1 | S. cerevisiae deletion strains, locus YLR102C, strain apc9, hits give low values 1.01 | S. cerevisiae deletion strains, locus YLR113W, strain HOG1, hits give low values 0.983 | S. cerevisiae deletion strains, locus YLR221C, strain rsa3, hits give low values 0.977 | S. cerevisiae deletion strains, locus YLR258W, strain gsy2, hits give low values 0.96 | S. cerevisiae deletion strains, locus YLR262C, strain YPT6, hits give low values 0.819 | S. cerevisiae deletion strains, locus YLR268W, strain sec22, hits give low values 0.936 | S. cerevisiae deletion strains, locus YLR320W, strain mms22, hits give low values 0.892 | S. cerevisiae deletion strains, locus YLR330W, strain CHS5, hits give low values 1 | S. cerevisiae deletion strains, locus YLR342W, strain FKS1 (second series), hits give low values 0.868 | S. cerevisiae deletion strains, locus YLR342W, strain FKS1, hits give low values 1 | S. cerevisiae deletion strains, locus YLR357W, strain rsc2, hits give low values 1.03 | S. cerevisiae deletion strains, locus YLR370C, strain arc18, hits give low values 1 | S. cerevisiae deletion strains, locus YLR371W, strain rom2, hits give low values 1.02 | S. cerevisiae deletion strains, locus YLR384C, strain iki3, hits give low values 1.02 | S. cerevisiae deletion strains, locus YLR418C, strain cdc73, hits give low values 0.896 | S. cerevisiae deletion strains, locus YML016C, strain PPZ1, hits give low values 1.01 | S. cerevisiae deletion strains, locus YML032C, strain rad52, hits give low values 0.977 | S. cerevisiae deletion strains, locus YML120C, strain ndi1, hits give low values 0.996 | S. cerevisiae deletion strains, locus YML124C, strain tub3, hits give low values 1.01 | S. cerevisiae deletion strains, locus YMR058W, strain fet3, hits give low values 0.917 | S. cerevisiae deletion strains, locus YMR078C, strain ctf18, hits give low values 0.985 | S. cerevisiae deletion strains, locus YMR125W, strain sto1, hits give low values 1.1 | S. cerevisiae deletion strains, locus YMR129W, hits give low values 1.02 | S. cerevisiae deletion strains, locus YMR205C, strain PFK2, hits give low values 1.01 | S. cerevisiae deletion strains, locus YMR223W, strain ubp8, hits give low values 0.974 | S. cerevisiae deletion strains, locus YMR231W, strain pep5, hits give low values 1.01 | S. cerevisiae deletion strains, locus YMR263W, strain SAP30, hits give low values 0.98 | S. cerevisiae deletion strains, locus YMR307W, strain GAS1, hits give low values 0.929 | S. cerevisiae deletion strains, locus YNL067W, strain RPL9B, hits give low values 0.978 | S. cerevisiae deletion strains, locus YNL071W, strain lat1, hits give low values 0.958 | S. cerevisiae deletion strains, locus YNL153C, strain GIM3, hits give low values 0.955 | S. cerevisiae deletion strains, locus YNL183C, strain NPR1, hits give low values 0.912 | S. cerevisiae deletion strains, locus YNL209W, strain ssb2, hits give low values 1.01 | S. cerevisiae deletion strains, locus YNL233W, strain BNI4, hits give low values 0.997 | S. cerevisiae deletion strains, locus YNL248C, strain rpa49, hits give low values 0.993 | S. cerevisiae deletion strains, locus YNL250W, strain rad50, hits give low values 0.955 | S. cerevisiae deletion strains, locus YNL271C, strain bni1, hits give low values 0.977 | S. cerevisiae deletion strains, locus YNL307C, strain MCK1, hits give low values 0.987 | S. cerevisiae deletion strains, locus YNL322C, strain KRE1 (second series), hits give low values 1.03 | S. cerevisiae deletion strains, locus YNR049C, strain mso1, hits give low values 1.02 | S. cerevisiae deletion strains, locus YNR052C, strain pop2, hits give low values 0.928 | S. cerevisiae deletion strains, locus YOL006C, strain TOP1, hits give low values 0.744 | S. cerevisiae deletion strains, locus YOL012C, strain htz1 1.8 | S. cerevisiae deletion strains, locus YOL147C, strain pex11, hits give low values 1 | S. cerevisiae deletion strains, locus YOR001W, strain rrp6, hits give low values 0.948 | S. cerevisiae deletion strains, locus YOR061W, strain CKA2, hits give low values 0.984 | S. cerevisiae deletion strains, locus YOR069W, strain VPS5, hits give low values 1 | S. cerevisiae deletion strains, locus YOR070C, strain gyp1, hits give low values 0.974 | S. cerevisiae deletion strains, locus YOR080W, strain dia2, hits give low values 0.996 | S. cerevisiae deletion strains, locus YOR083W, strain WHI5, hits give low values 0.96 | S. cerevisiae deletion strains, locus YOR106W, strain vam3, hits give low values 0.934 | S. cerevisiae deletion strains, locus YOR136W, strain idh2, hits give low values 0.978 | S. cerevisiae deletion strains, locus YOR144C, strain elg1, hits give low values 0.974 | S. cerevisiae deletion strains, locus YOR231W, strain MKK1, hits give low values 0.928 | S. cerevisiae deletion strains, locus YOR265W, strain rbl2, hits give low values 0.986 | S. cerevisiae deletion strains, locus YOR270C, strain vph1, hits give low values 0.797 | S. cerevisiae deletion strains, locus YOR290C, strain snf2, hits give low values 0.906 | S. cerevisiae deletion strains, locus YOR316C, strain cot1, hits give low values 1 | S. cerevisiae deletion strains, locus YPL051W, strain arl3, hits give low values 0.953 | S. cerevisiae deletion strains, locus YPL055C, strain LGE1, hits give low values 0.907 | S. cerevisiae deletion strains, locus YPL078C, strain atp4, hits give low values 0.963 | S. cerevisiae deletion strains, locus YPL106C, strain sse1, hits give low values 1.08 | S. cerevisiae deletion strains, locus YPL240C, strain hsp82, hits give low values 0.999 | S. cerevisiae deletion strains, locus YPL256C, strain CLN2, hits give low values 0.99 | S. cerevisiae deletion strains, locus YPR119W, strain clb2, hits give low values 1.03 | S. cerevisiae deletion strains, locus YPR141C, strain kar3, hits give low values 1.03 | S. cerevisiae deletion strains, locus YPR163C, strain tif3, hits give low values 0.963 | S. cerevisiae deletion strains, locus YPR167C, strain met16, hits give low values 0.985 | S. cerevisiae deletion strains, strain wtn01, hits give low values 0.92 | S. cerevisiae strains, strain wild type, hits give low values 1
active: S. cerevisiae deletion strains, locus YLR262C, strain YPT6 (second series), hits give low values 0.738 | S. cerevisiae deletion strains, locus YNL298W, strain CLA4, hits give low values 0.897 | S. cerevisiae deletion strains, locus YOR184W, strain ser1, hits give low values 0.857
